Assay results published in PubChem BioAssay (NCI).
The panel holds about 83,000 compounds, 20% with a hit somewhere; the sample as a whole holds those more often.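 Method: cells in 96-well plates; compound added at one concentration; 48 h incubation; percent growth measured; values under 10 scored active.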 Activity calls are given as the source filed them.

Legend:
Test in all cases: NCI-60 one-dose screen, 48 h (100 = growth as untreated, 0 = no growth, -100 = all killed)
Conditions in all cases: 10 µM unless noted
DU-145 prostate = tested on: DU-145 prostate
K-562 leukemia = tested on: K-562 leukemia
MALME-3M melanoma = tested on: MALME-3M melanoma
MDA-MB-231 breast = tested on: MDA-MB-231 breast
SF-268 CNS = tested on: SF-268 CNS
SF-295 CNS = tested on: SF-295 CNS
SF-539 CNS = tested on: SF-539 CNS
UACC-257 melanoma = tested on: UACC-257 melanoma
M14 melanoma = tested on: M14 melanoma
HCT-15 colon = tested on: HCT-15 colon
HT29 colon = tested on: HT29 colon
SNB-75 CNS = tested on: SNB-75 CNS
SNB-19 CNS = tested on: SNB-19 CNS
PC-3 prostate = tested on: PC-3 prostate
SK-MEL-5 melanoma = tested on: SK-MEL-5 melanoma
UACC-62 melanoma = tested on: UACC-62 melanoma
LOX IMVI melanoma = tested on: LOX IMVI melanoma
SK-MEL-28 melanoma = tested on: SK-MEL-28 melanoma

Measured: growth

O=C(N/N=C/c1ccc(O)cc1O)c1cccnc1
inactive: DU-145 prostate 48.4% | K-562 leukemia 26.7% | MALME-3M melanoma 61.8% | MDA-MB-231 breast 62.5% | SF-268 CNS 43.6% | SF-295 CNS 15.6% | SF-539 CNS 29.5% | M14 melanoma 39.3% | HCT-15 colon 30.7% | HT29 colon 46.1% | SNB-75 CNS 37.7% | SNB-19 CNS 70.5% | PC-3 prostate 53.2% | SK-MEL-5 melanoma 39.3% | UACC-62 melanoma 34.2% | LOX IMVI melanoma 21.8% | SK-MEL-28 melanoma 50.4%
active: UACC-257 melanoma -3.63%

Cc1cc(Nc2nc(-c3cccnc3)nc3ccccc23)n[nH]1
inactive: DU-145 prostate 74.3% | K-562 leukemia 48.1% | MALME-3M melanoma 99.1% | MDA-MB-231 breast 95.7% | SF-268 CNS 58.1% | SF-295 CNS 53.3% | SF-539 CNS 34.7% | UACC-257 melanoma 59.7% | M14 melanoma 72.5% | HCT-15 colon 29.7% | HT29 colon 23.4% | SNB-19 CNS 77.6% | PC-3 prostate 58.7% | SK-MEL-5 melanoma 73.8% | UACC-62 melanoma 49.3% | LOX IMVI melanoma 20.1% | SK-MEL-28 melanoma 50.5%
active: SNB-75 CNS -32.9%

CCOC(=O)CC(C)=N
inactive: DU-145 prostate 121% | K-562 leukemia 110% | MALME-3M melanoma 99.9% | MDA-MB-231 breast 103% | SF-268 CNS 130% | SF-295 CNS 111% | SF-539 CNS 97.6% | UACC-257 melanoma 102% | M14 melanoma 102% | HCT-15 colon 105% | HT29 colon 103% | SNB-75 CNS 84% | SNB-19 CNS 99.7% | PC-3 prostate 104% | SK-MEL-5 melanoma 100% | UACC-62 melanoma 102% | LOX IMVI melanoma 118% | SK-MEL-28 melanoma 101%

COc1ccc(-c2nc(Nc3cc(C)[nH]n3)c3ccccc3n2)cc1
inactive: DU-145 prostate 61% | K-562 leukemia 24.2% | MALME-3M melanoma 79.9% | MDA-MB-231 breast 65.3% | SF-268 CNS 37.3% | SF-295 CNS 48.8% | SF-539 CNS 15% | UACC-257 melanoma 52% | M14 melanoma 60.4% | HCT-15 colon 42.4% | HT29 colon 17.4% | SNB-19 CNS 53.8% | PC-3 prostate 57.2% | SK-MEL-5 melanoma 69% | UACC-62 melanoma 52.9% | LOX IMVI melanoma 13.7% | SK-MEL-28 melanoma 61.5%
active: SNB-75 CNS -33.5%

Cc1cc(Nc2nc(N3CCNCC3)nc3ccccc23)n[nH]1
inactive: DU-145 prostate 119% | K-562 leukemia 81.5% | MALME-3M melanoma 80.4% | MDA-MB-231 breast 103% | SF-268 CNS 90.6% | SF-295 CNS 88% | SF-539 CNS 79.4% | UACC-257 melanoma 87.1% | M14 melanoma 92.5% | HCT-15 colon 70.5% | HT29 colon 82.1% | SNB-19 CNS 101% | PC-3 prostate 80.8% | SK-MEL-5 melanoma 95.8% | UACC-62 melanoma 74.6% | LOX IMVI melanoma 88.6% | SK-MEL-28 melanoma 86%
active: SNB-75 CNS -16.6%

c1c2c(cc3c1OCO3)Cc1cc3c(cc1Cc1cc4c(cc1C2)OCO4)OCO3
inactive: DU-145 prostate 121% | K-562 leukemia 117% | MALME-3M melanoma 116% | MDA-MB-231 breast 116% | SF-268 CNS 111% | SF-295 CNS 95.8% | SF-539 CNS 97.9% | UACC-257 melanoma 84.6% | M14 melanoma 104% | HCT-15 colon 103% | HT29 colon 108% | SNB-75 CNS 73% | SNB-19 CNS 106% | PC-3 prostate 99.8% | SK-MEL-5 melanoma 108% | UACC-62 melanoma 108% | LOX IMVI melanoma 95.8% | SK-MEL-28 melanoma 103%

CC(=O)OCC(=O)C1CCC=CC1OC(C)=O (configuration not stated)
inactive: DU-145 prostate 103% | K-562 leukemia 98.9% | MALME-3M melanoma 74.2% | MDA-MB-231 breast 109% | SF-268 CNS 106% | SF-295 CNS 94.8% | SF-539 CNS 103% | UACC-257 melanoma 92.6% | M14 melanoma 96.9% | HCT-15 colon 103% | HT29 colon 107% | SNB-75 CNS 80.9% | SNB-19 CNS 93.5% | PC-3 prostate 105% | SK-MEL-5 melanoma 97.7% | UACC-62 melanoma 95.4% | LOX IMVI melanoma 96.1% | SK-MEL-28 melanoma 108%

COc1cccc2c1C(=O)c1c(O)c3c(c(O)c1C2=O)C[C@@](O)(/C(C)=N/NC(=O)c1ccc(Cl)cc1)C[C@@H]3OC1CC(N)C(O)C(C)O1 (some centres not stated)
active: DU-145 prostate -0.501% | K-562 leukemia -19.5% | MALME-3M melanoma -74.6% | MDA-MB-231 breast -1.48% | SF-268 CNS -54.8% | SF-295 CNS -60.4% | SF-539 CNS -45.5% | UACC-257 melanoma -57.1% | M14 melanoma -60% | HT29 colon -42.6% | SNB-75 CNS -84.3% | SNB-19 CNS 5.54% | PC-3 prostate -36.5% | SK-MEL-5 melanoma -45.2% | UACC-62 melanoma -72.8% | LOX IMVI melanoma -44.6% | SK-MEL-28 melanoma -32.3%
inactive: HCT-15 colon 16.4%

Nc1cc2nc3ccccc3sc-2cc1=O
active: MALME-3M melanoma -7%
inactive: DU-145 prostate 21.5% | K-562 leukemia 28.5% | MDA-MB-231 breast 59.2% | SF-268 CNS 78.1% | SF-295 CNS 65.9% | SF-539 CNS 98% | UACC-257 melanoma 50.8% | M14 melanoma 81.2% | HCT-15 colon 55.2% | HT29 colon 94.1% | SNB-75 CNS 109% | SNB-19 CNS 91.7% | PC-3 prostate 50.8% | SK-MEL-5 melanoma 31.3% | UACC-62 melanoma 17.2% | LOX IMVI melanoma 11% | SK-MEL-28 melanoma 46.5%
